Laboratory results reported in PubChem BioAssay (NCI).
Compounds without any hit were thinned out: in the full panel of roughly 83,000, 20% have a hit.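 Activity criterion: percent growth below 10, measured after cells in 96-well plates were exposed to a single compound concentration for 48 hours.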 Unmarked numbers belong to inactive results. Activity calls are given as the source filed them.

Experiments:
Assay in all cases: NCI-60 one-dose screen, 48 h (100 = growth as untreated, 0 = no growth, -100 = all killed)
Conditions in all cases: 10 µM unless noted
EKVX NSCLC = system: EKVX NSCLC
SN12C renal = system: SN12C renal
UO-31 renal = system: UO-31 renal
TK-10 renal = system: TK-10 renal
ACHN renal = system: ACHN renal
A498 renal = system: A498 renal
CCRF-CEM leukemia = system: CCRF-CEM leukemia
MOLT-4 leukemia = system: MOLT-4 leukemia
CAKI-1 renal = system: CAKI-1 renal

Structure (SMILES)	growth (EKVX NSCLC)	growth (SN12C renal)	growth (UO-31 renal)	growth (TK-10 renal)	growth (ACHN renal)	growth (A498 renal)	growth (CCRF-CEM leukemia)	growth (MOLT-4 leukemia)	growth (CAKI-1 renal) [%]
CCCCc1n(Cc2ccc3ccccc3n2)cc[n+]1Cc1ccc2ccccc2n1	50.9%	4.6% (active)	83.5%	27.6%	96.1%	7.39% (active)	23.3%	14.9%	–
COc1ccc(/C=C(/C(=O)N2CCN(c3ccccc3)CC2)c2cc(OC)c(OC)c(OC)c2)cc1O	41%	31.4%	45.6%	64%	33.1%	-3.6% (active)	8.16% (active)	8.78% (active)	–
CCSc1ccc([C@@H]2[C@@H](O)C(=O)N2c2cc(OC)c(OC)c(OC)c2)cc1	52.3%	38.8%	50.5%	77.2%	32.7%	-10.6% (active)	11.9%	10.8%	–
Cc1cc(O)c(C2=NN(c3ccc(S(N)(=O)=O)cc3)C(c3ccc(Cl)cc3)C2)c(C)c1Cl (configuration not stated)	49.7%	36.1%	66.6%	80%	58.7%	87.2%	11.6%	14.3%	–
CCOc1c(C#N)c2c(N)ncnc2n1C1OC(CO)C(O)C1O (configuration not stated)	58.4%	39.2%	6.4% (active)	88.4%	33.9%	-13% (active)	-8.09% (active)	–	–
CC(=O)OC1Oc2cc(C)c(C)cc2-c2oc(=O)c(-c3cc4ccccc4oc3=O)cc21 (configuration not stated)	115%	114%	96.2%	156%	71.9%	75%	94%	–	–
CC(=O)[C@@]1(O)[C@H](C)C[C@H]2[C@@H]3C=C(C)C4=Cc5c(cnn5-c5ccccc5)C[C@]4(C)[C@H]3[C@@H](O)C[C@@]21C	13.2%	41.3%	-4.99% (active)	34.5%	42.3%	-16.8% (active)	-28% (active)	–	–
COc1ccc([C@@H]2[C@@H](Cl)C(=O)N2c2cc(OC)c(OC)c(OC)c2)cc1C	44.2%	31.2%	38.8%	71.3%	31.6%	-7.32% (active)	9.56% (active)	8.89% (active)	–
O=C(C(=O)c1cccnc1)c1cccnc1	110%	107%	105%	158%	110%	55.6%	120%	–	–
c1ccc2c(c1)cnc1ccccc12	115%	95.5%	95.2%	116%	100%	-7.57% (active)	97.8%	–	–
CCSc1ccc([C@@H]2[C@@H](N)C(=O)N2c2cc(OC)c(OC)c(OC)c2)cc1	41%	49.6%	49.4%	58.9%	50.7%	3.94% (active)	11.6%	13.1%	–
CCOc1ccc([C@@H]2[C@@H](Oc3ccccc3)C(=O)N2c2cc(OC)c(OC)c(OC)c2)cc1	43.5%	31.4%	35.3%	48.1%	25.3%	-9.61% (active)	7.6% (active)	–	–
COc1ccc(/C=C(/C(=O)N2CCN(c3ccccc3)CC2)c2cc(OC)c(OC)c(OC)c2)cc1N	41.1%	40.1%	52.1%	63.5%	35.1%	-2.34% (active)	8.84% (active)	10.1%	–
CCOC(=O)C(=CNc1ccccc1Cl)C(=O)OCC	106%	101%	89.1%	99.3%	79.2%	5.74% (active)	85.8%	–	–
O=C(O)Cn1ccc2ccccc21	102%	113%	76.4%	153%	99.9%	110%	98.4%	–	–
Cc1cc(O)ccc1C1=NN(c2ccc(S(N)(=O)=O)cc2)C(=O)CC1	52.6%	70.7%	65.4%	114%	77.6%	-2.97% (active)	46.2%	–	–
O=c1[nH]c2cc(Cl)c(Cl)cc2o1	68.3%	95.5%	99.6%	113%	104%	92.7%	118%	106%	–
Cc1ccc2oc(=O)cc(-c3nc4ccc([N+](=O)[O-])cc4[nH]3)c2c1	62.6%	59.7%	51.7%	62%	63%	43.7%	51.6%	39.6%	–

Structure (SMILES)	growth (EKVX NSCLC)	growth (SN12C renal)	growth (UO-31 renal)	growth (TK-10 renal)	growth (ACHN renal)	growth (A498 renal)	growth (CCRF-CEM leukemia)	growth (MOLT-4 leukemia)	growth (CAKI-1 renal) [%]
COc1cccc(OCC(O)CN2CCN(c3ccccc3)CC2)c1 (configuration not stated)	103%	105%	96.3%	151%	109%	90.6%	121%	–	–
c1ccc(-c2[nH]c3ccccc3c2-c2ccccc2)cc1	77.1%	91.8%	88.6%	107%	93.2%	92.8%	47.6%	66.2%	–
Cc1ccc(NC(=O)c2[nH]c(SCCN(C)C)nc2-c2ccc(F)cc2)cc1Nc1ccc2ncn(C)c(=O)c2c1	75.2%	64.6%	31.4%	63%	69%	61.2%	61.6%	41.2%	–
Nc1cc2nc3ccccc3oc-2cc1=O	61%	-48.8% (active)	-40.2% (active)	173%	53.3%	-7.02% (active)	94%	–	–
O=c1[nH]cnc2nc[nH]c12	81.6%	96.7%	94.2%	115%	103%	87.9%	120%	-45.9% (active)	–
CC(=O)OC1Oc2ccccc2-c2oc3nc(=N)n(C)c-3cc21 (configuration not stated)	122%	108%	88.6%	155%	110%	138%	77%	–	–
N#Cc1c(NN)n(C2OC(CO)C(O)C2O)c2ncnc(N)c12 (configuration not stated)	-0.0983% (active)	16.1%	-23.5% (active)	11.2%	7.45% (active)	-17.8% (active)	-22.3% (active)	–	–
COc1ccc(/C(=C\c2cc(OC)c(OC)c(OC)c2)C(=O)N2CCNCC2)cc1	105%	101%	83.4%	94.6%	98%	85.6%	96.1%	87.2%	–
C1=C\CCCCN2CC[C@H]3[C@H](CCCC/C=C\CCCN4C[C@@H](CCCCC/1)C[C@@H]3C4)C2	108%	81.2%	14.6%	109%	23.4%	-11.8% (active)	7.61% (active)	–	–
CC(OC(=O)Nc1cccc(Cl)c1)C(=O)O (configuration not stated)	103%	92.7%	90.7%	102%	97.4%	23.2%	101%	–	–
CNC(=O)c1cc(Oc2ccc(NC(=O)c3[nH]c(SC)nc3-c3ccc(F)cc3)cc2)ccn1	63.7%	39.2%	60.5%	88.3%	39.8%	61.1%	85.3%	38.4%	–
O=c1cc(N2CCOCC2)oc2c(-c3ccc4c(c3)OCCO4)csc12	9.76% (active)	20.2%	1% (active)	-14.5% (active)	6.19% (active)	-41% (active)	28%	4.69% (active)	–
Cc1ccc(NC(=O)c2[nH]c(SCCN(C)C)nc2-c2ccc(F)cc2)cc1C#Cc1cnc2cccnn12	38.2%	87.3%	-77.2% (active)	105%	-88% (active)	102%	1.64% (active)	55.1%	–
Cc1nc([C@H]2CC[C@H]3[C@@H]4CCC5=CC(=O)CC[C@]5(C)[C@H]4CC[C@]23C)cs1	42.2%	84.1%	76.3%	103%	68.6%	74.4%	40.7%	–	–
CCOc1cccc(/C=N/NC(=O)Cc2ccc(Nc3ccnc(C(F)(F)F)c3)cc2)c1O	20.4%	43%	–	47.1%	6.94% (active)	91.9%	-21.7% (active)	40.6%	36.8
NNC(=O)Cc1ccccc1	81.2%	93.4%	76.2%	111%	78.9%	97.2%	57.1%	79.9%	–
O=C(Nc1ccc(Oc2ccc(NC(=O)Nc3ccccc3Cl)cc2)cc1)Nc1ccccc1Cl	76.5%	44.1%	20.1%	75.1%	67.4%	–	42.4%	–	–
